Measured values published in the supplement of paper PMC6555819.

system: PPARg homodimer (NR concentration 180 nM); assay: PBM binding z-score (relative to random genomic background probes); higher = stronger binding; sequences stand for … in GC…GCGATTGACAGCGTAGAATGAAGG
Outline: (§1)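 Ligand-free nuclear receptor dimers were bound for 1 h to custom Agilent 4×180K protein-binding microarrays. Detection used antibodies against each partner (one per run). Binding z-scores rest on regression-normalized fluorescence, with random background probes as the reference.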

Row | Sequence | PBM binding z-score
1 | CGAACGAAGGCATGAGTTGATAGCAAATGCCGAT | -0.786
2 | AGTCAAAGTTCAACTAGGTAACGTAAGATATGCT | 3.26
3 | CCTTCCGGGTCACGAGGTTATAGCACGACGAGCG | 2.53
4 | CCTACTGGGCCCAGGTCATTGATCAGTCAAAGCA | 0.811
5 | CTACCAAGGTGAACAAGGTAGTTGATTACTATTC | 0.0631
6 | TCTATAAGTTGATTAGGGCAACCGAAACAGCGGA | 0.532
7 | CCTAGCAGGCCAATATGGGTCACTCAAGGCTTGA | 0.511
8 | GCTCGGAGGCCAAGGTCAGAGCTTTGTCCGTAGA | 1.18
9 | GCTATTAGATGAAAGGGCAACCGAATGATTCTCG | 0.834
10 | CCCACTGGGCCATCAGGTCATTGATATCAACGTT | 2.19
11 | ACAGACAGGTGATGAAGGAAACTCAGGCTATCAT | 0.36
12 | ACTAGTTGGTCAGCTGAGGTCACGCACAATTCGG | 2.43
13 | ATCTCTAGGTAACAAGTTCAGTTAAAGAGAGGAC | 1.31
14 | CGTCAAAGTTCAACTAAGGTAACGTAAAGCACGC | 2.8
15 | CCTAGCAGGCCAGGGCCACTCAAGCATTTCGCTT | -0.711
16 | CCTACTGGGCCATCAGGTCTTTGATATCAACGTT | 0.396
17 | AGTCAAAGTTCATCTAGGTAACGTCAGATATGCT | 5.02
18 | ACTAGCAGGCCAAGGGTCACTCATGATTAGTCCG | 2.62
19 | TCATATAGGTAAAGGTGAAAGTTGAACGATATGA | 1.62
20 | TGAATGAGTTTAAAGATCAGGGAACGTGGCGTCG | 0.122

Row | Sequence | PBM binding z-score
21 | CGTCCACGGTCAATGCTAGGTCAGTGAAAGCATT | 0.415
22 | CAAACTCGGTCACCGGAAGGTCAAAGTCCGCATG | 4.4
23 | GCGACTGGGGCAAAGCGGGTTACCATAAGGTTGG | -0.11
24 | AGAATGAGGTTATACGTAGATCAGGAAAGAAAGT | 0.606
25 | ATATGTAGGTTAGCTGGGGCCATTCAGACTAGGC | 1.13
26 | TCTAGCAGGCCAGAGGGTCAATCAAGAGGTACGG | 1.31
27 | ACTTACGGGTCAACGAGGTGATAGCACGCGTATA | 2.44
28 | CCTACTGGGCCACGAAAGGTCATTGTTTCAGTGA | 3.37
29 | ATACCAAGGTGATCGTCAGGTCGTTGATACTAAC | 0.369
30 | CCGCCTAGGTCAGGGCCAGTATAGGAGGAACGTT | 0.393
31 | ATCTCTAGGTAACGTTCAGTGAAAGATCGATAGA | 0.504
32 | CATACAGGGTCAGGTAGGCCAGAGTAGGGACGGC | 1.75
33 | CATACAGGGTCAGCTAGGCCAGAGTAGGGACGGC | 1.25
34 | ATAACGAGGGCAATGAGTTGATAGCACGGGTGGC | 0.411
35 | CTTACAGGGTCAGCTAGGCCAGAGTAGGGACGGC | 0.148
36 | TCTTGTAGATCAACAGGAGGTTACGAAAGATCGA | 0.494
37 | CCGCCTGGGGCAGAAAGGTTACCATACCATCCGG | 0.297
38 | ATGGAAAGGTCGACGAGGTGAGTATACACCGTTT | 1.38
39 | TCTTGTAGATCAATAGAGGTTACGAAAGTGCGCT | 0.416
40 | TCTATTAGTTGAAGGGCAACTGACGAGTCCGTTT | 0.905

system: PXR:RXRa (NR concentration 270 nM, RXRa partner concentration 90 nM); assay: as above
Outline: as §1

Row | Sequence | PBM binding z-score
41 | CGAACGAAGGCATGAGTTGATAGCAAATGCCGAT | -0.575
42 | AGTCAAAGTTCAACTAGGTAACGTAAGATATGCT | 5.04
43 | CCTTCCGGGTCACGAGGTTATAGCACGACGAGCG | 4.81
44 | CCTACTGGGCCCAGGTCATTGATCAGTCAAAGCA | 1.72
45 | CTACCAAGGTGAACAAGGTAGTTGATTACTATTC | 0.0464
46 | TCTATAAGTTGATTAGGGCAACCGAAACAGCGGA | 0.227
47 | CCTAGCAGGCCAATATGGGTCACTCAAGGCTTGA | 1.14
48 | GCTCGGAGGCCAAGGTCAGAGCTTTGTCCGTAGA | 1.64
49 | GCTATTAGATGAAAGGGCAACCGAATGATTCTCG | 0.424
50 | CCCACTGGGCCATCAGGTCATTGATATCAACGTT | 1.57
51 | ACAGACAGGTGATGAAGGAAACTCAGGCTATCAT | -0.196
52 | ACTAGTTGGTCAGCTGAGGTCACGCACAATTCGG | 5.57
53 | ATCTCTAGGTAACAAGTTCAGTTAAAGAGAGGAC | 1.79
54 | CGTCAAAGTTCAACTAAGGTAACGTAAAGCACGC | 5.69
55 | CCTAGCAGGCCAGGGCCACTCAAGCATTTCGCTT | -1.11
56 | CCTACTGGGCCATCAGGTCTTTGATATCAACGTT | -0.399
57 | AGTCAAAGTTCATCTAGGTAACGTCAGATATGCT | 5.36
58 | ACTAGCAGGCCAAGGGTCACTCATGATTAGTCCG | 3
59 | TCATATAGGTAAAGGTGAAAGTTGAACGATATGA | 2.3
60 | TGAATGAGTTTAAAGATCAGGGAACGTGGCGTCG | 0.802

Row | Sequence | PBM binding z-score
61 | CGTCCACGGTCAATGCTAGGTCAGTGAAAGCATT | 0.201
62 | CAAACTCGGTCACCGGAAGGTCAAAGTCCGCATG | 4.75
63 | GCGACTGGGGCAAAGCGGGTTACCATAAGGTTGG | 0.293
64 | AGAATGAGGTTATACGTAGATCAGGAAAGAAAGT | 1.23
65 | ATATGTAGGTTAGCTGGGGCCATTCAGACTAGGC | 2.87
66 | TCTAGCAGGCCAGAGGGTCAATCAAGAGGTACGG | 1.76
67 | ACTTACGGGTCAACGAGGTGATAGCACGCGTATA | 3.94
68 | CCTACTGGGCCACGAAAGGTCATTGTTTCAGTGA | 5.45
69 | ATACCAAGGTGATCGTCAGGTCGTTGATACTAAC | 1.24
70 | CCGCCTAGGTCAGGGCCAGTATAGGAGGAACGTT | 0.629
71 | ATCTCTAGGTAACGTTCAGTGAAAGATCGATAGA | 0.0439
72 | CATACAGGGTCAGGTAGGCCAGAGTAGGGACGGC | 2.23
73 | CATACAGGGTCAGCTAGGCCAGAGTAGGGACGGC | 1.89
74 | ATAACGAGGGCAATGAGTTGATAGCACGGGTGGC | 2
75 | CTTACAGGGTCAGCTAGGCCAGAGTAGGGACGGC | 1.88
76 | TCTTGTAGATCAACAGGAGGTTACGAAAGATCGA | 0.945
77 | CCGCCTGGGGCAGAAAGGTTACCATACCATCCGG | 0.861
78 | ATGGAAAGGTCGACGAGGTGAGTATACACCGTTT | 2.96
79 | TCTTGTAGATCAATAGAGGTTACGAAAGTGCGCT | 3.21
80 | TCTATTAGTTGAAGGGCAACTGACGAGTCCGTTT | 0.88
